From PubChem BioAssay (EPA / NIEHS)
Several values for one entry are separate records, joined by “and”; a condition that tells them apart may be missing. Identical values can stand only once. Records with an inconclusive call do not appear. Where a structure was tested more than once in an assay, its records may differ in their call. Activity calls are given as the source filed them. Rule for the calls, unless noted: active = hit-call score of the fitted dose curve at least 0.9, where 1 is the maximum; inconclusive = response in the unintended direction; inactive = score below 0.9.

How the values were obtained:
[1] = CCTE_Deisenroth_5AR_NBTE_donor: CCTE's 5alpha-reductase NanoBRET Target Engagement Assay […], Deisenroth Lab (AID 2284319; active = hit-call score of the fitted dose curve at least 0.9, where 1 is the maximum; inactive = score below 0.9); settings: actives raise or lower the signal
Outline: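 In this secondary endpoint, donor luminescence from SRD5A2-NanoLuc in transfected HEK293T flags artifacts. Test chemical (10 nM - 29.9 uM) is present five hours, tracer the last two; mock-tracer wells run plate-matched; data fitted bidirectionally against DMSO.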

[2] = CCTE_Deisenroth_5AR_NBTE_acceptor: CCTE's 5alpha-reductase NanoBRET Target Engagement Assay - Autofluorescence Screen, Deisenroth Lab (AID 2284321; active = hit-call score of the fitted dose curve at least 0.9, where 1 is the maximum; inactive = score below 0.9;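 note: compound fluorescence in the acceptor channel under 460 nm excitation flags autofluorescence artifacts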); settings: actives raise or lower the signal
Outline: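 Autofluorescence check: ToxCast chemicals, nominal 100 uM, excitation 460 nm, n=3 runs. Acceptor fluorescence endpoint, bidirectional fit relative to DMSO. Parent assay in HEK293T, 5 h post-dose.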

SRD5A2 (gene 6716) = assay: CCTE_Deisenroth_5AR_NBTE_ratio: CCTE's 5alpha-reductase NanoBRET Target Engagement Assay - Ratio, Deisenroth Lab (AID 2284322; active = hit-call score of the fitted dose curve at least 0.9, where 1 is the maximum; inactive = score below 0.9); settings: actives raise or lower the signal
Outline: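 HEK293T transiently expressing SRD5A2-NanoLuc; cells exposed to chemical (8-point, 10 nM - 29.9 uM) for 5 h total, testosterone tracer added for final 2 h. NanoBRET acceptor/donor ratio (650/460 nm), bidirectional fit vs DMSO.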

[3] = IUF_NPC4_neurite_length_120hr: Leibniz Research Institute for Environmental Medicine (IUF) 120-hour Neuronal Morphology Assay for Neurite Length (NPC4) (AID 2284302; active = hit-call score of the fitted dose curve at least 0.9, where 1 is the maximum; inactive = score below 0.9)
Outline: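 Human fetal cortex (GW 16-19) neural progenitor spheres, 0.3 mm, were plated on poly-D-lysine/laminin in N2 differentiation medium and exposed from day 0 for 120 h, half-feeding at day 3. Mean TUBB3+ neurite length (µm) came from skeletonized images, relative to DMSO.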

[4] = IUF_NPC4_neurite_area_120hr: Leibniz Research Institute for Environmental Medicine (IUF) 120-hour Neuronal Morphology Assay for Neurite Area (NPC4) (AID 2284305)
Outline: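 Human fetal cortex-derived neural progenitor spheres (0.3 mm, GW 16-19) plated on poly-D-lysine/laminin in N2 differentiation medium and exposed from day 0 for 120 h across 7 concentrations plus solvent control. Neurite area is mean pixel area per TUBB3-positive neuron via skeletonization, analysed relative to DMSO.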

[5] = IUF_NPC2-5_cytotoxicity_120hr: Cytotoxicity Assessment at 120 hours in the Leibniz Research Institute for Environmental Medicine (IUF) Neural Progenitor Cell Migration and Differentiation Assay (NPC2-5) (AID 2284307);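 for AC50: LDH released into supernatant as membrane damage marker via resorufin fluorescence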
Outline: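 hNPC spheres on PDL/laminin, N2 medium, 37C; 7 concs + solvent control, DMSO ≤0.1%; 5-day exposure, half medium changed day 3. LDH in supernatant at 120 h, resazurin→resorufin fluorescence, gain-of-signal.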

[6] = IUF_NPC2-5_viability_120hr: Viability Assessment at 120 hours in the Leibniz Research Institute for Environmental Medicine (IUF) Neural Progenitor Cell Migration and Differentiation Assay (NPC2-5) (AID 2284312; active = hit-call score of the fitted dose curve at least 0.9, where 1 is the maximum; inactive = score below 0.9)
Outline: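 Human fetal (GW 16-19) neural progenitor spheres of 0.3 mm were plated on poly-D-lysine/laminin in N2 differentiation medium and exposed from day 0 for 120 h, with half-medium refresh at day 3. Viability was read as alamar blue resazurin-to-resorufin fluorescence against DMSO.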

[7] = CCTE_Mundy_HCI_iCellGluta_NOG_NeuriteLength: CCTE's Neurite Outgrowth Assay in iCellGluta cells for Neurite Length, Mundy Lab (AID 2284318)
Outline: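 Automated high-content imaging of betaIII-tubulin (Alexa Fluor-488) and Hoechst-stained cells gave neurite length, normalized to the DMSO baseline.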

[8] = IUF_NPC1_cytotoxicity_72hr: Cytotoxicity Assessment at 72 hours in the Leibniz Research Institute for Environmental Medicine (IUF) Neural Progenitor Cell Proliferation Assay (NPC1) (AID 2284332);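 note: rising LDH signal means more cytotoxicity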
Outline: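 Human fetal neural progenitor spheres (0.3 mm) in EGF/FGF proliferation medium, 37C, exposed 72 h without renewal. LDH release in supernatant read by resorufin fluorescence; gain of signal scored relative to dynamic range.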

[9] = IUF_NPC5_oligodendrocyte_differentiation_120hr: Leibniz Research Institute for Environmental Medicine (IUF) 120-hour Oligodendrocyte Differentiation Assay (NPC5) (AID 2284304);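 note: primary human fetal neural progenitor spheres plated to migrate and differentiate; share of O4-positive cells among Hoechst nuclei found by CNN image analysis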
Outline: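 hNPC spheres, fetal cortex GW 16-19; PDL/laminin, DMEM:F12 3:1 + 1% N2, 37C/5% CO2; 7 concentrations + solvent control, 5 d exposure, half-change day 3. Readout: %O4+ of Hoechst+ nuclei in migration area, CNN classification; DMSO baseline.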

[10] = TAMU_PeakParms_SingleDonor1434_Asystole: Texas A&M University (TAMU) 1.5-hr Human Induced Pluripotent Stem Cell (iPSC)-derived Cardiomyocytes Calcium (Ca+2) Flux Assay for Cardiotoxicity: Asystole (quiescence of beating) (AID 2284328)
Outline: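 Human iPSC-derived cardiomyocytes (donor 1434) were exposed to 0.2, 1, 10 and 100 uM compound in 0.5% DMSO for 90 min at 37C. Ca2+-dye fluorescence gave average peak frequency; POD is EC95, a 95% beat-rate drop versus DMSO.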

[11] = VALA_TUBHUV_Agonist_CellCount: Viability Assessment in the VALA Sciences human Umbilical Vein Endothelial Tubule Formation (TUBHUV) Agonism Assay (AID 2284309)
Outline: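 HUVEC co-cultured 1:3 with HDF for 3 days in 10 ng/ml VEGF, then compounds added in VEGF medium for a further 3 days (72 h). Nuclear-stain/CD31 imaging cell count. Positive-direction fit versus 0.1% DMSO vehicle.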

[12] = VALA_TUBHUV_Antagonist_CellCount: Viability Assessment in the VALA Sciences human Umbilical Vein Endothelial Tubule Formation (TUBHUV) Antagonism Assay (AID 2284310)
Outline: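 HUVEC co-cultured with HDF (1:3) 3 days in 10 ng/ml VEGF, then 3 days with compounds in VEGF medium. Fixed, nuclear stain and CD31 immunofluorescence, imaged; cell counts fitted versus 0.1% DMSO, loss of signal read as lower viability.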

IYD (gene 389434) = assay: CCTE_GLTED_hIYD: CCTE's human Iodotyrosine Deiodinase (xIYD) Inhibition Assay, Great Lakes Toxicology and Ecology Division (GLTED) Lab (AID 2284317);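 note: cell-free human IYD enzyme made in baculovirus insect cells; iodide freed from monoiodotyrosine measured by cerium arsenite color change at 420 nm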
Outline: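 hIYD: baculovirus-expressed human IYD deiodinated monoiodotyrosine for 3 h with test chemical; free iodide was measured by Sandell-Kolthoff absorbance at 420 nm and normalized to MNT and DMSO/NaOH controls.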

[13] = VALA_TUBHUV_Antagonist_TubuleLength: VALA Sciences human Umbilical Vein Endothelial Tubule Formation (TUBHUV) Antagonism Assay (AID 2284325)
Outline: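 HUVEC–HDF co-culture (1:3) pre-grown 3 days with 10 ng/ml VEGF, then 3 days with compound plus VEGF. Fixed, nuclear and CD31 stained; total tubule length by imaging versus 0.1% DMSO; suramin 100 uM positive control.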

Measured: AC50

O=C1c2ccccc2C(=O)N1SC(Cl)(Cl)Cl
inactive: [1] | [2] | SRD5A2 (gene 6716)

CCC(C)(C)C(=O)OC1=C(c2ccc(Cl)cc2Cl)C(=O)OC12CCCCC2
active: [7] 21.9 µM
inactive: [3] | [4] | [5] | [6] | [8]

COP(=S)(OC)Oc1ccc([N+](=O)[O-])cc1
inactive: [3] | [9] | [4] | [5] | [6] | [8]
active: [7] 21.6 µM

ClC1C(Cl)C(Cl)C(Cl)C(Cl)C1Cl (stereo unspecified)
inactive: [1] | [2] | SRD5A2 (gene 6716) | [10]

CN1CSC(=S)N(C)C1
inactive: [10]

Oc1cc(Cl)ccc1Oc1ccc(Cl)cc1Cl
active: IYD (gene 389434) 37.2 µM and 55.2 µM and 24.3 µM
inactive: [11] | [12] | [13]

CC(C)N(C(=O)COc1nnc(C(F)(F)F)s1)c1ccc(F)cc1
active: [5] 0.0343 µM
inactive: [3] | [9] | [4] | [6] | [7] | [8]

CCCN(CCC)c1c([N+](=O)[O-])cc(C(F)(F)F)cc1[N+](=O)[O-]
inactive: [1] | [2] | SRD5A2 (gene 6716)

CC1(c2ccc(Oc3ccccc3)cc2)OC(=O)N(Nc2ccccc2)C1=O (stereo unspecified)
active: [9] 1.61 µM | SRD5A2 (gene 6716) 9.91 µM
not listed: [10] | [11] | [12] | IYD (gene 389434) | [13]
inactive: all other assays above

CC1(C)C(C=C(Cl)Cl)C1C(=O)OC(C#N)c1ccc(F)c(Oc2ccccc2)c1 (stereo unspecified)
inactive: [3] | [4] | [5] | [6] | [7] | [8]
active: [9] 0.227 µM | [7] 9.9 µM

CNC(=O)CSP(=S)(OC)OC
inactive: [3] | [9] | [4] | [5] | [6] | [7] | [8]

CCC(C)(NC(=O)c1cc(Cl)c(C)c(Cl)c1)C(=O)CCl (stereo unspecified)
inactive: [1] | [2] | SRD5A2 (gene 6716)

CCC(C)Nc1c([N+](=O)[O-])cc(C(C)(C)C)cc1[N+](=O)[O-] (stereo unspecified)
inactive: [1] | [2] | SRD5A2 (gene 6716)

O=C(O)COc1ccc(Cl)cc1Cl
inactive: [3] | [5] | [6] | [7] | [8]
